# PDI inh: inhibitors of human PDI, primary screen, biochemical, turbidity, single point, plate reader. AID 588391, 2011. inhibition, % at 10 µM. PDI insulin aggregation turbidity, A650, 90 min. 350,000 compounds, 0.052% hits;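 active = mean inhibition across replicates of 30% or more, whatever share of single replicates reach that level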
# CendR NRP1 mod: modulators of CendR peptide binding to NRP-1, primary screen, biochemical, fluorescence polarization, uHTS | 360,000 compounds, 0.85% hits | FAM-RPARPAR peptide binding to NRP-1 | Neuropilin-1 (Homo sapiens), O14786 | inhibition, % at 25 µM | AID 602438, 2012;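 active = inhibition or corrected inhibition above about 18%, plus a signal ratio from 0.5 to 1.5, limit read from the data, passing the limit was not always enough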
# ALR H2O2 inh: inhibitors of human ALR sulfhydryl oxidase, primary screen, biochemical, H2O2 detection, HRP-luminol luminescence, single point | FAD-linked sulfhydryl oxidase ALR (Homo sapiens), P55789 | purified ALR, DTT oxidation | inhibition, % (concentration not given with the values) | 290,000 compounds, 3.8% hits | AID 485317, 2010;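 active = mean replicate inhibition above about 79%, with every replicate also reaching it, limit read from the data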
# PglD inh: C. jejuni PglD acetyltransferase inhibitors, primary screen, biochemical, DTNB colorimetric, single point | UDP-N-acetylbacillosamine N-acetyltransferase PglD (Campylobacter jejuni) | purified PglD enzyme, DTNB colorimetric CoA detection | inhibition, % at 12.5 µM | 360,000 compounds, 0.098% hits | AID 602405, 2012; in the data active = inhibition above about 16%, passing the limit was not always enough
# ERp5 inh: inhibitors of ERp5-driven insulin aggregation, primary screen, biochemical, turbidity, absorbance 650 nm, single point | Protein disulfide-isomerase A6 (Homo sapiens), Q15084 | 90 min | inhibition, % at 9.99 µM | 350,000 compounds, 0.05% hits | AID 651711, 2012;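 active = mean replicate inhibition above about 25%, with every replicate also reaching it, limit read from the data, passing the limit was not always enough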
# Target sequence (Q15084 whole entry, looked up): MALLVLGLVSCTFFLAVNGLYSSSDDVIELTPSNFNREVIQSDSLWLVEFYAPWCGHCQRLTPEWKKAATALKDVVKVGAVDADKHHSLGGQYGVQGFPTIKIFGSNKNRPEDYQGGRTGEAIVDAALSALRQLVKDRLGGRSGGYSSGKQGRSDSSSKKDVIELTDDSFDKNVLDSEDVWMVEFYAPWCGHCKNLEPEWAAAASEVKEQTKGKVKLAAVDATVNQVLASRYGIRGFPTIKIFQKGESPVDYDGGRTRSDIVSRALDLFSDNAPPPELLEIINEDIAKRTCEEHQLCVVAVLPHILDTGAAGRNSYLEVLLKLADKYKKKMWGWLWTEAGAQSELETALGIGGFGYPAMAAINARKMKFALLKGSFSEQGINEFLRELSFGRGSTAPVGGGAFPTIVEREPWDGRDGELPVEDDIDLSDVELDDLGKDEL
# ARNT TACC3 PPI: disruptors of ARNT/TACC3 protein interaction, primary screen, biochemical, AlphaScreen, single concentration | Transforming acidic coiled-coil-containing protein 3 (Homo sapiens), Q9Y6A5 | AlphaScreen His-ARNT PAS-B/GST-TACC3 binding, luminescence; TACC3 fragment carries E629A point mutation | inhibition, % at 9.99 µM | 390,000 compounds, 0.66% hits;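 active = mean inhibition of replicates at least 50% and at least half of replicates each reaching 50%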;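 also: 0% = complete ARNT plus TACC3 wells and 100% = ARNT alone without TACC3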
# * = called active by the depositor; · = no result given. The sample as a whole holds a higher share of hits than the screen did.
SMILES,PDI inh,CendR NRP1 mod,ALR H2O2 inh,PglD inh,ERp5 inh,ARNT TACC3 PPI
CCOc1ccc(N/C(SCc2cccc([N+](=O)[O-])c2)=C(/C#N)C(N)=O)cc1,-4,6,99*,·,0,8
CCN1CCN(C(=O)c2cc3c(-c4ccc(Cl)cc4)nn(C)c3s2)CC1,-4,-8,98*,2,-4,10
COc1ccc(-c2c3c(=O)n(C)c(=O)n(C)c3cn2-c2ccc(O)cc2)cc1,7,-8,89*,4,0,-2
CCCc1nnc(NC(=O)CCCN2C(=O)c3ccccc3C2=O)s1,4,29*,5,7,·,6
Cc1sc2nc(CSCC(=O)NC(C)(C)C)[nH]c(=O)c2c1C,4,-31,99*,·,1,-9
CO[C@H]1CN(C)C(=O)c2cccc(C#N)c2OC[C@@H]2O[C@H](CC[C@H]2OC)CCN(C)C(=O)[C@H]1C,·,·,·,0,1,-2
COc1cc(-c2csc(C)n2)ccc1O,-2,4,96*,5,·,-2
N#Cc1cccc(NC(=O)CSc2n[nH]c(=O)[nH]c2=O)c1,0,-16,-3,0,5,20
CC(CN1CCCCC1)OC(=O)c1ccc(Cl)cc1Cl (stereo unspecified),9,22*,-2,0,·,-7
COc1ccc(/C=C(\C#N)C(=O)NC(C)c2ccccc2)cc1O (stereo unspecified),-4,-1,87*,-4,-4,-2
Cc1ccccc1-c1cc(C(=O)NCc2cccc(Br)c2)n(CC2CC(c3cccnc3)=NO2)n1 (stereo unspecified),5,24*,4,-4,1,-3
COc1cc2oc(=O)ccc2cc1[C@@H](O)[C@@H]1OC(C)(C)OC1(C)C,-9,27*,3,0,5,-2
COc1ccc(OC)c(NC(=O)c2c(NC(=O)CCC(=O)O)sc3c2CCCCC3)c1,6,-6,59,·,·,22
CC(=O)Nc1sc(C)c(C)c1C(=O)OCC(=O)N(CC(C)C)C1CCS(=O)(=O)C1 (stereo unspecified),-8,28*,·,-1,·,·
COc1ccc(OCC(=O)NCCCn2ccnc2)cc1,-3,-5,0,·,-2,22
COC(=O)[C@@H]1[C@@H](CO)[C@@H]2Cn3c(ccc(C4=CCCCC4)c3=O)[C@@H]2N1C(=O)C1CC1,·,·,·,1,0,-11
CC(C)(C)OC(=O)NCCC(=O)N/N=C/c1cccc2cccnc12,-1,-4,-14,5,1,69*
CCOC(=O)CSc1nc2ccc(N)cc2s1,2,21,99*,2,·,-2
C[C@H]1CCCCO[C@H](CN(C)C(=O)C2CCCCC2)[C@@H](C)CN([C@@H](C)CO)C(=O)c2cc(NS(=O)(=O)c3ccc(F)cc3)ccc2O1,·,·,·,-1,1,-3
CC(=O)Nc1ccc(NC(=O)CCCCCN2C(=O)c3ccccc3C2=O)cc1,-1,-13,-2,-2,·,-5
Cc1noc(C)c1NC(=O)Nc1ccc2c(c1)C(=O)N([C@@H](C)CO)C[C@@H](C)[C@@H](CN(C)C(=O)Nc1ccc3c(c1)OCO3)OCCCC[C@@H](C)O2,·,·,·,4,0,2
Cc1nn(C)c(-c2n[nH]c(=S)n2Cc2ccco2)c1Cl,-1,-3,33,-1,-4,-5
C/C=C/c1ccc(C2[C@H]3CNC[C@@H]2N3C(=O)Nc2ccc3c(c2)OCO3)cc1 (stereo partly specified),·,·,·,·,-1,·
CC(C)(C)OC(=O)N1CCN(C(=O)c2[nH]cnc2C(=O)N[C@@H](Cc2ccccc2)C(=O)OCc2ccccc2)CC1,8,5,16,1,5,11
COc1ccc(CN(C)C[C@H]2Oc3ccc(NC(=O)Nc4ccc(F)cc4)cc3CC(=O)N([C@@H](C)CO)C[C@@H]2C)cc1,·,·,·,5,-2,0
SMILES,PDI inh,CendR NRP1 mod,ALR H2O2 inh,PglD inh,ERp5 inh,ARNT TACC3 PPI
Cc1nc(NCc2ccco2)c2cn[nH]c2n1,-19,28*,·,-2,2,-4
COc1ccc(CN(C)C[C@H]2Oc3c(NC(=O)C4CCOCC4)cccc3C(=O)N([C@@H](C)CO)C[C@@H]2C)cc1,·,·,·,2,0,-10
CCOc1c(Cl)cc(CNCc2ccncc2)cc1OC,-3,-2,0,2,2,-1
CCCCN1C2=NC(c3ccccc3)CN2c2ccccc21 (stereo unspecified),3,-5,93*,·,-1,-3
COc1ccc2c3c([nH]c2c1)[C@H](CO)N(C(=O)CC1CC1)CC31CN(Cc2ccncc2)C1,·,·,·,·,-2,·
O=C(CCC(=O)Nc1ccc(Br)cc1)N/N=C/c1ccc(O)cc1,-3,1,20,-6,0,-1
O=C(c1ccc(Br)o1)N(c1ccc(Br)cc1)C1C=CS(=O)(=O)C1 (stereo unspecified),6,16,0,3,·,·
Cc1cc(C(=O)Nc2nnc(C3CCCCC3)s2)no1,3,-6,86*,-2,·,1
CCN(CCCNC(=O)C1CCCN(S(=O)(=O)c2cnc[nH]2)C1)c1ccccc1 (stereo unspecified),-5,-7,98*,1,-1,-9
CCCNC(=O)C[C@@H]1CC[C@H]2[C@@H](COc3ccc(NC(=O)Nc4ccccc4)cc3C(=O)N2C)O1,·,·,·,2,·,0
COc1ccc2nc(S(=O)Cc3ncc(C)c(OC)c3C)[nH]c2c1 (stereo unspecified),1,-1,98*,-2,4,2
Cc1c(-c2ccccc2)nc2ccccc2c1C(=O)Oc1ccc([N+](=O)[O-])cc1,-4,2,-2,1,·,11
Cc1ccc(S(=O)(=O)N[C@H]2CC[C@H](CCNC(=O)c3ccc4c(c3)OCO4)O[C@@H]2CO)cc1,·,·,·,1,-2,-1
COc1ccccc1CNc1ccc(CNc2ncn[nH]2)cc1,5,-3,87*,·,-4,-2
CCCN1C(=O)S/C(=C/c2ccc(N3CCOCC3)o2)C1=O,-3,133,99*,-3,-4,9
COc1cc(OC)c2ccc(=O)oc2c1C(CC(=O)N1CCOCC1)c1ccc(N(C)C)cc1 (stereo unspecified),2,1,98*,-4,·,3
O=C(N/N=C\c1c(O)ccc2ccccc12)c1ccc(O)cc1,14,-9,-10,0,0,9
COc1ccc(/C=C2\SC(=O)N(CCNC(=O)Cn3[nH]c(=O)c4ccccc4c3=O)C2=O)cc1,5,29*,27,-6,-9,-5
CN(C)c1ccc(/C=N/NC(=O)CNC(=O)c2ccncc2)cc1,-12,-11,98*,-2,4,-24
CS(=O)(=O)Nc1ccc(C(=O)Nc2ccccc2-c2ccccc2)cc1,-2,27*,14,3,2,-4

# Bioassay records as filed in PubChem BioAssay.
